# Assay results published in PubChem BioAssay (Tox21).
# Several values for one entry are separate records, joined by “and”; a condition that tells them apart may be missing. Identical values can stand only once. Records with an inconclusive call do not appear. A call without a number means that no potency is given here. More than one record can exist for a structure, and the calls need not agree. Activity calls are given as the source filed them. The call rests on the fitted dose curve; in most records, active means well fitted activation curve with a large enough effect in the repeat runs; inconclusive means weak or mixed curves; inactive means flat fitted curve, though single readings scatter.
# Assay: Caspase-3/7 induction in HepG2 cells by small molecules, qHTS assay (AID 1346978); further: nearly all actives have a fitted effect of over 15% in size
# Settings: HepG2 caspase-3/7 activation, Caspase-Glo luminescence, 17 h; series mostly up to 92.4 µM; caspase activation: at the top concentration
# Source text: National Center for Advancing Translational Sciences [NCATS] NIH Chemical Genomics Center [NCGC] U.S. Environmental Protection Agency [EPA] National Institutes of Environmental Health Sciences [NIEHS] National Toxicology Program [NTP] Assay overview: Apoptosis is a process of programmed cell death and plays a central role in the development of multicellular organisms. It is a highly regulated process and induces cell death by activating caspases, which are the members of cysteine aspartic acid-specific protease (caspase) family. Caspases involved in apoptosis are classified by their mechanism of action as initiator caspases (caspase-2, -8, -9 and -10) and executioner caspases (caspase-3, -6, and -7). Inhibition of apoptosis results in number of cancers, autoimmune diseases, inflammatory diseases and viral infection. To identify small molecule compounds that induce apoptosis, a homogeneous, luminescent Caspase-Glo 3/7 assay was used. Wild type HepG2 cells were used to screen Tox21 libraries for identifying caspase-3/7 activity inducers.
# Assay Protocol Summary: HepG2 cells were dispensed at 2,000 per well in 5uL of culture medium into white solid bottom 1536-well plates (Corning Life Sciences, Corning, NY) using a Multidrop Combi (Thermo Scientific, Waltham, MA) dispenser. The assay plates were incubated at 37 C and 5% CO2 for 5hr, and then 23nL of compounds dissolved in DMSO and positive control were transferred using a Pintool station (Wako, San Diego, CA). The assay plates were incubated at 37C and 5% CO2 for 17hr. For caspase-3/7 activity read, 4uL of Caspase-Glo 3/7 reagent (Promega Corporation, Madison, WI) was added to each well of the assay plates using Flying Reagent Dispenser (FRD, Aurora Discovery, San Diego, CA) and incubated the assay plates at room temperature for 30min. The luminescence signal was quantified using a ViewLux plate reader (Perkin Elmer, Shelton, CT).
# Potency means the concentration at half of the fitted maximal effect.
Compound,Potency,caspase activation
Cc1ncc([N+](=O)[O-])n1CCO,inactive,
CCCc1cc(=O)[nH]c(=S)[nH]1,inactive,
Cc1cc(=O)oc2cc(O)ccc12,inactive,
OC[C@H]1O[C@H](O[C@]2(CCl)O[C@H](CCl)[C@@H](O)[C@@H]2O)[C@H](O)[C@@H](O)[C@H]1Cl,inactive,
CCN(Cc1c(F)cccc1Cl)c1c([N+](=O)[O-])cc(C(F)(F)F)cc1[N+](=O)[O-],,0.116% (inactive)
C1CCC(C(CC2CCCCN2)C2CCCCC2)CC1 (stereo not given),33.5 µM (active),
Nc1ccc(O)c([N+](=O)[O-])c1,,-5% (inactive)
Nc1c(N=Nc2ccc(-c3ccc(N=Nc4cc(S(=O)(=O)O)c5ccccc5c4N)cc3)cc2)cc(S(=O)(=O)O)c2ccccc12,,-3.75% (inactive)
CCN(CC)C(=O)c1cccc(C)c1,inactive,
CC/C(=C(\c1ccccc1)c1ccc(OCCN(C)C)cc1)c1ccccc1,27.5 µM (active) and 54.4 µM (active) and 61.1 µM (active),
NS(=O)(=O)c1cc2c(cc1Cl)NCNS2(=O)=O,inactive,
Cc1ccc(S(=O)(=O)O)cc1,inactive,
CN(C)C(=S)SC(=S)N(C)C,4.98 µM (active) and 770 nM (active) and 3.76 µM (active),
CC(O)(P(=O)(O)O)P(=O)(O)O,inactive,
Cc1cccc(C)c1,inactive,
NC1CCCCC1,inactive,
CCCCC1(COC(=O)CCC(=O)O)C(=O)N(c2ccccc2)N(c2ccccc2)C1=O,inactive,
O=C1NC(=O)C(c2ccccc2)(c2ccccc2)N1,inactive,
COc1ccc(CN(CCN(C)C)c2ccccn2)cc1,inactive,
CCCCCCCC(=O)OCC(COC(=O)CCCCCCC)OC(=O)CCCCCCC,inactive,

Compound,Potency,caspase activation
C[C@](N)(Cc1ccc(O)c(O)c1)C(=O)O,inactive,
CCCCCCc1ccc(O)cc1O,,11% [at 42.5 µM] (inactive)
Nc1ccc2c(c1)CN1C(=O)c3ccccc3C1=N2,,-14.3% [at 19 µM] (inactive)
CC12CCC(CC1)C(C)(C)O2,inactive,
Oc1ccccc1,inactive,
CCCCCCCCCCCCCCCC[N+](C)(C)Cc1ccccc1,70.8 µM (active) and inactive,
COc1cccc(O)c1O,,-3.56% (inactive)
CN1CCC[C@H]1c1cccnc1,inactive,
COc1ccc(C(Cl)=C(c2ccc(OC)cc2)c2ccc(OC)cc2)cc1,inactive,
O=c1[nH]cc(F)c(=O)[nH]1,inactive,
O=C1O[C@H]([C@@H](O)CO)C(O)=C1O,inactive,
NC(CO)(CO)CO,inactive,
COc1ccc2cc(S(=O)(=O)N[C@H](CC(=O)N[C@H](Cc3ccc(CN4[C@H](C)CCC[C@@H]4C)cc3)C(=O)N(C)C(C)C)c3ccc4c(c3)OCO4)ccc2c1,57.9 µM (active),
CN(C)C(=O)Nc1ccc(Cl)c(Cl)c1,inactive,
O=C(Nc1ncc([N+](=O)[O-])s1)c1cccs1,,-14% [at 42.5 µM] (inactive)
CC1(C)S[C@@H]2[C@H](NC(=O)[C@H](N)c3ccccc3)C(=O)N2[C@H]1C(=O)O,inactive,
CN(C)CCOC(C)(c1ccccc1)c1ccccn1 (stereo not given),inactive,
CC1(C)O[C@@H]2C[C@H]3[C@@H]4CCC5=CC(=O)C=C[C@]5(C)[C@@]4(F)[C@@H](O)C[C@]3(C)[C@]2(C(=O)CO)O1,inactive,
O=CC(=O)c1ccccc1,,-1.4% (inactive)
O=C1NS(=O)(=O)c2ccccc21,inactive,
